This is part of a sample that, as a whole, favours compounds with a hit. Of some 79,000 tested, about 15% had one in any assay. Active and inactive are the calls of the source. Rule as the data show it: active = growth inhibition above about 70%; inactive = the rest.
Key:
[1] = NCI Yeast Anticancer Drug Screen. Data for the rad50 strain (AID 155);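 also: 0% = growth of vehicle-only cultures of the same strain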; details: S. cerevisiae rad50 strain growth inhibition, hits give high values
How it was run: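 Growth of the mutant yeast was measured after compound exposure and referenced to vehicle-treated cultures.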

[2] = NCI Yeast Anticancer Drug Screen. Data for the mec2-1 strain (AID 157); details: S. cerevisiae mec2-1 strain, hits give high values
How it was run: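 Test agents were screened against the mec2-1 yeast strain, with defined DNA repair or cell cycle alteration. Growth was scored as inhibition against vehicle-only controls.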

[3] = NCI Yeast Anticancer Drug Screen. Data for the sgs1 mgt1 strain (AID 161);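 also: 0% = growth of cultures given vehicle only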; details: S. cerevisiae sgs1 mgt1 strain, hits give high values
How it was run: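 Read-out: growth inhibition vs vehicle controls. Cells: mutant yeast strain deficient in DNA damage repair.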

[4] = NCI Yeast Anticancer Drug Screen. Data for the cln2 rad14 strain (AID 165);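 also: 0% = growth equal to vehicle treated cultures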; details: S. cerevisiae cln2 rad14 strain, hits give high values
How it was run: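 Growth of compound-exposed yeast (cln2 rad14 genotype) measured and expressed as inhibition relative to vehicle.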

[5] = NCI Yeast Anticancer Drug Screen. Data for the bub3 strain (AID 167); details: S. cerevisiae bub3 mutant strain, hits give high values
How it was run: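 Whole-cell yeast assay. The mutant strain was incubated with compounds, and growth inhibition was determined by comparison with vehicle-treated cells.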

[6] = NCI Yeast Anticancer Drug Screen. Data for the mlh1 rad18 strain (AID 175); details: S. cerevisiae mlh1 rad18 strain growth inhibition, hits give high values
How it was run: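 In this whole-cell yeast screen, a strain with altered DNA damage repair is challenged with compound, and its growth is measured against matched vehicle-treated controls.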

[7] = at 5.0 µM (retest, dose inferred, filed as 0.5)
[8] = at 50.0 µM (retest, dose inferred, filed as 5.0)

Row | Compound | growth inhibition [1, 7] | growth inhibition [1, 8] | growth inhibition ([1]; at 50.0 µM) | growth inhibition [2, 7] | growth inhibition [2, 8] | growth inhibition ([2]; at 50.0 µM) | growth inhibition [3, 7] | growth inhibition [3, 8] | growth inhibition ([3]; at 50.0 µM) | growth inhibition [4, 7] | growth inhibition [4, 8] | growth inhibition ([4]; at 50.0 µM) | growth inhibition [5, 7] | growth inhibition [5, 8] | growth inhibition ([5]; at 50.0 µM) | growth inhibition [6, 7] | growth inhibition [6, 8] | growth inhibition ([6]; at 50.0 µM)
1 | Oc1[nH]c2ccccc2c1N=NC(=S)N1CCCCCC1 | 6% (inactive) | 98% (active) | 54.5% (inactive) | -5% (inactive) | 97% (active) | 72.2% (active) | -13% (inactive) | 98% (active) | 83.2% (active) | -17% (inactive) | 98% (active) | 78.5% (active) | -28% (inactive) | 99% (active) | 87.1% (active) | -8% (inactive) | 98% (active) | 79.8% (active)
2 | CCCCCCCCCCCCCCCCN1CCSCC1 | 39% (inactive) | 98% (active) | 98.3% (active) | 45% (inactive) | 99% (active) | 99% (active) | 65% (inactive) | 99% (active) | 98.9% (active) | 23% (inactive) | 99% (active) | 98.7% (active) | 36% (inactive) | 99% (active) | 99% (active) | 69% (inactive) | 99% (active) | 98.7% (active)
3 | CC1=C(C)C1[N+](=O)[O-] | 45% (inactive) | 94% (active) | 78% (active) | 35% (inactive) | 97% (active) | 79.8% (active) | 44% (inactive) | 98% (active) | 69% (inactive) | 25% (inactive) | 68% (inactive) | 24.4% (inactive) | 49% (inactive) | 97% (active) | 65.7% (inactive) | 64% (inactive) | 95% (active) | 62.9% (inactive)
4 | COC(=O)c1c(C)cccc1C(=O)c1c(C)cc(C)cc1C | -6% (inactive) | 63% (inactive) | 73.1% (active) | 21% (inactive) | 68% (inactive) | 82.2% (active) | -1% (inactive) | 82% (active) | 91.8% (active) | -26% (inactive) | 45% (inactive) | 15.2% (inactive) | 2% (inactive) | 56% (inactive) | 88.2% (active) | 4% (inactive) | 85% (active) | 91.8% (active)
